# Data published in PubChem BioAssay (EPA / NIEHS).
# Activity calls are given as the source filed them. The calls were made as follows: active = hit-call score of the fitted dose curve at least 0.9, where 1 is the maximum; inactive = score below 0.9.
# Columns and labels:
# [1] = CEETOX_H295R_PROG: CeeTox H295R High-throughput Steroidogenesis Assay for Progesterone (PROG) (AID 2283442); settings: actives raise or lower the signal;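 as to AC50: human H295R adrenal cells primed with 10 µM forskolin before dosing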
# In short: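 H295R adrenal cells prestimulated 48 h with 10 uM forskolin, then exposed 48 h to test chemical in 0.1% DMSO. Progesterone in medium quantified by HPLC-MS/MS after MTBE extraction; viability checked by MTT in same wells.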
# [2] = read-out: Tumor necrosis factor receptor superfamily member 6 (Homo sapiens) (UniProt P25445); assay: LTEA_HepaRG_FAS: Life Technologies and Expression Analysis (LTEA) Assay for Fas cell surface death receptor (FAS) using HepaRG (AID 2283447); settings: mRNA level, 48 h; actives raise or lower the signal
# In short: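 Differentiated HepaRG cells in serum-free induction medium were exposed 48 h to 8 half-log concentrations up to 100 uM in 0.5% DMSO, in duplicate. FAS mRNA was measured by qRT-PCR normalised to ACTB, GAPDH and POLR2A; bidirectional fit versus DMSO.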
# [3] = read-out: Fatty acid synthase (Homo sapiens) (UniProt P49327); assay: LTEA_HepaRG_FASN: Life Technologies and Expression Analysis (LTEA) Assay for Fatty Acid Synthase (FASN) using HepaRG (AID 2283448); settings: mRNA level, 48 h; actives raise or lower the signal
# In short: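 Transcript-level assay: HepaRG liver cells are treated for 48 h across an eight-point range topping at 100 uM, and FASN mRNA, normalized to three housekeeping genes, is compared with DMSO controls in both directions.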
# [4] = read-out: Cyclin D2 (CCND2), CCND2 (gene 894); assay: LTEA_HepaRG_CCND2: Life Technologies and Expression Analysis (LTEA) Assay for Cyclin D2 (CCND2) using HepaRG (AID 2283449); settings: mRNA level, 48 h; actives raise or lower the signal;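 also: CCND2 transcript measured by TaqMan qRT-PCR and normalised to three housekeeping genes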
# In short: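 Chemicals in 0.5% DMSO, eight half-log concentrations from 100 uM top, were applied in duplicate for 48 h to human HepaRG cells in serum-free induction medium. CCND2 mRNA by TaqMan qRT-PCR, normalised to ACTB/GAPDH/POLR2A; bidirectional fit versus DMSO.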
# [5] = read-out: Cyclin Dependent Kinase Inhibitor 1A (CDKN1A), CDKN1A (gene 1026); assay: LTEA_HepaRG_CDKN1A: Life Technologies and Expression Analysis (LTEA) Assay for Cyclin Dependent Kinase Inhibitor 1A (CDKN1A) using HepaRG (AID 2283450); settings: mRNA level, 48 h; actives raise or lower the signal
# In short: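 Differentiated HepaRG cells in serum-free induction medium, exposed 48 h in duplicate to eight half-log concentrations up to 100 uM in 0.5% DMSO. mRNA measured by TaqMan qRT-PCR, normalized to ACTB, GAPDH, POLR2A; bidirectional fit versus DMSO.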
# [6] = read-out: catalase (CAT), CAT (gene 847); assay: LTEA_HepaRG_CAT: Life Technologies and Expression Analysis (LTEA) Assay for catalase (CAT) using HepaRG (AID 2283452); settings: mRNA level, 48 h; actives raise or lower the signal
# In short: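 HepaRG cells in serum-free induction medium, 0.5% DMSO vehicle, exposed 48 h in duplicate over 8 half-log concentrations from 100 uM. CAT mRNA measured by qRT-PCR, normalized to ACTB, GAPDH, POLR2A; bidirectional fit versus DMSO.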
# [7] = read-out: flavin-containing dimethylaniline monooxygenases 3 (FMO3), FMO3 (gene 2328); assay: LTEA_HepaRG_FMO3: Life Technologies and Expression Analysis (LTEA) Assay for flavin-containing dimethylaniline monooxygenases 3 (FMO3) using HepaRG (AID 2283453); settings: mRNA level, 48 h; actives raise or lower the signal
# In short: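 HepaRG, 48 h exposure, 8-pt half-log series from 100 uM, 0.5% DMSO vehicle, duplicates; FMO3 transcript by Fluidigm TaqMan qRT-PCR, housekeeping-normalized; gain/loss fit vs DMSO.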
# [8] = read-out: Cytochrome P450 (CYP1A1), CYP1A1 (gene 1543); assay: LTEA_HepaRG_CYP1A1: Life Technologies and Expression Analysis (LTEA) Assay for Cytochrome P450 (CYP1A1) using HepaRG (AID 2283454); settings: mRNA level, 48 h; actives raise or lower the signal
# In short: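 Differentiated human HepaRG cells, after 48 h plating, exposed in duplicate for 48 h in serum-free induction medium to 8 half-log concentrations up to 100 uM in 0.5% DMSO. CYP1A1 mRNA by qRT-PCR, normalized to ACTB/GAPDH/POLR2A; bidirectional fit versus DMSO.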
# [9] = read-out: CFLAR gene, CFLAR (gene 8837); assay: LTEA_HepaRG_CFLAR: Life Technologies and Expression Analysis (LTEA) Assay for CFLAR gene using HepaRG (AID 2283455); settings: mRNA level, 48 h; actives raise or lower the signal
# In short: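 Differentiated HepaRG cells in serum-free induction medium were exposed 48 h in duplicate to eight half-log concentrations up to 100 uM in 0.5% DMSO; mRNA measured by TaqMan qRT-PCR, normalized to ACTB, GAPDH, POLR2A; bidirectional fitting versus DMSO.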
# [10] = read-out: growth arrest and DNA damage 45 (GADD45A), GADD45A (gene 1647); assay: LTEA_HepaRG_GADD45A: Life Technologies and Expression Analysis (LTEA) Assay for growth arrest and DNA damage 45 (GADD45A) using HepaRG (AID 2283458); settings: mRNA level, 48 h; actives raise or lower the signal
# In short: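 Human HepaRG liver cells are treated in duplicate for 48 h with chemicals in 0.5% DMSO, highest concentration 100 uM. Expression is read by qRT-PCR and analyzed in both directions against vehicle.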
# [11] = read-out: Forkhead box O3 (FOXO3), FOXO3 (gene 2309); assay: LTEA_HepaRG_FOXO3: Life Technologies and Expression Analysis (LTEA) Assay for Forkhead box O3 (FOXO3) using HepaRG (AID 2283459); settings: mRNA level, 48 h; actives raise or lower the signal
# In short: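 Differentiated human HepaRG cells, 48 h post-plating, exposed in duplicate for 48 h in serum-free induction medium; 8-point half-log series from 100 uM in 0.5% DMSO. FOXO3 mRNA by TaqMan qRT-PCR, normalized to ACTB/GAPDH/POLR2A; bidirectional fit versus DMSO.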
# [12] = read-out: ABC Transporter (ABCB1), ABCB1 (gene 5243); assay: LTEA_HepaRG_ABCB1: Life Technologies and Expression Analysis (LTEA) Assay for ABC Transporter (ABCB1) using HepaRG (AID 2283460); settings: mRNA level, 48 h; actives raise or lower the signal
# In short: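 HepaRG cells exposed in duplicate for 48 h in serum-free induction medium to eight half-log concentrations up to 100 uM in 0.5% DMSO. ABCB1 mRNA quantified by qRT-PCR, normalised to ACTB, GAPDH and POLR2A; fitted bidirectionally versus DMSO.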
# [13] = read-out: growth arrest and DNA damage 45 (GADD45B), GADD45B (gene 4616); assay: LTEA_HepaRG_GADD45B: Life Technologies and Expression Analysis (LTEA) Assay for growth arrest and DNA damage 45 (GADD45B) using HepaRG (AID 2283461); settings: mRNA level, 48 h; actives raise or lower the signal
# In short: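 Differentiated human HepaRG cells in serum-free induction medium exposed 48 h in duplicate to eight concentrations, top 100 uM, half-log steps, 0.5% DMSO. GADD45B mRNA by TaqMan qRT-PCR, normalized to ACTB, GAPDH, POLR2A; bidirectional fit versus DMSO.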
# [14] = read-out: ABC Transporter (ABCC3), ABCC3 (gene 8714); assay: LTEA_HepaRG_ABCC3: Life Technologies and Expression Analysis (LTEA) Assay for ABC Transporter (ABCC3) using HepaRG (AID 2283462); settings: mRNA level, 48 h; actives raise or lower the signal
# In short: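 Differentiated human HepaRG cells exposed 48 h in serum-free induction medium, 0.5% DMSO vehicle, 8-point half-log series to 100 uM in duplicate. ABCC3 mRNA by qRT-PCR, normalised to ACTB, GAPDH, POLR2A; bidirectional fit vs DMSO.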
# [15] = CEETOX_H295R_DOC: CeeTox H295R High-throughput Steroidogenesis Assay for DOC (AID 2283439); settings: actives raise or lower the signal
# In short: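 Secreted DOC was quantified from H295R media by HPLC-MS/MS after 48 h chemical exposure following 48 h forskolin (10 uM) prestimulation. Values were fitted in both directions relative to DMSO, the negative control and baseline.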
# [16] = read-out: Cyclin D1 (CCND1), CCND1 (gene 595); assay: LTEA_HepaRG_CCND1: Life Technologies and Expression Analysis (LTEA) Assay for Cyclin D1 (CCND1) using HepaRG (AID 2283451); settings: mRNA level, 48 h; actives raise or lower the signal
# In short: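 Differentiated HepaRG cells exposed 48 h in serum-free induction medium to eight half-log concentrations from 100 uM top, 0.5% DMSO, duplicates. CCND1 mRNA measured by Fluidigm TaqMan qRT-PCR, normalised to ACTB, GAPDH, POLR2A; bidirectional fit.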
# [17] = read-out: Forkhead box O1 (FOXO1), FOXO1 (gene 2308); assay: LTEA_HepaRG_FOXO1: Life Technologies and Expression Analysis (LTEA) Assay for Forkhead box O1 (FOXO1) using HepaRG (AID 2283456); settings: mRNA level, 48 h; actives raise or lower the signal
# In short: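 Differentiated HepaRG cells, in serum-free induction medium with 0.5% DMSO, exposed 48 h in duplicate to 8-point half-log series from 100 uM. FOXO1 mRNA measured by TaqMan qRT-PCR, normalized to ACTB, GAPDH, POLR2A; bidirectional fit versus DMSO.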
# Fatty acid synthase (Homo sapiens), sequence (P49327 whole entry, looked up): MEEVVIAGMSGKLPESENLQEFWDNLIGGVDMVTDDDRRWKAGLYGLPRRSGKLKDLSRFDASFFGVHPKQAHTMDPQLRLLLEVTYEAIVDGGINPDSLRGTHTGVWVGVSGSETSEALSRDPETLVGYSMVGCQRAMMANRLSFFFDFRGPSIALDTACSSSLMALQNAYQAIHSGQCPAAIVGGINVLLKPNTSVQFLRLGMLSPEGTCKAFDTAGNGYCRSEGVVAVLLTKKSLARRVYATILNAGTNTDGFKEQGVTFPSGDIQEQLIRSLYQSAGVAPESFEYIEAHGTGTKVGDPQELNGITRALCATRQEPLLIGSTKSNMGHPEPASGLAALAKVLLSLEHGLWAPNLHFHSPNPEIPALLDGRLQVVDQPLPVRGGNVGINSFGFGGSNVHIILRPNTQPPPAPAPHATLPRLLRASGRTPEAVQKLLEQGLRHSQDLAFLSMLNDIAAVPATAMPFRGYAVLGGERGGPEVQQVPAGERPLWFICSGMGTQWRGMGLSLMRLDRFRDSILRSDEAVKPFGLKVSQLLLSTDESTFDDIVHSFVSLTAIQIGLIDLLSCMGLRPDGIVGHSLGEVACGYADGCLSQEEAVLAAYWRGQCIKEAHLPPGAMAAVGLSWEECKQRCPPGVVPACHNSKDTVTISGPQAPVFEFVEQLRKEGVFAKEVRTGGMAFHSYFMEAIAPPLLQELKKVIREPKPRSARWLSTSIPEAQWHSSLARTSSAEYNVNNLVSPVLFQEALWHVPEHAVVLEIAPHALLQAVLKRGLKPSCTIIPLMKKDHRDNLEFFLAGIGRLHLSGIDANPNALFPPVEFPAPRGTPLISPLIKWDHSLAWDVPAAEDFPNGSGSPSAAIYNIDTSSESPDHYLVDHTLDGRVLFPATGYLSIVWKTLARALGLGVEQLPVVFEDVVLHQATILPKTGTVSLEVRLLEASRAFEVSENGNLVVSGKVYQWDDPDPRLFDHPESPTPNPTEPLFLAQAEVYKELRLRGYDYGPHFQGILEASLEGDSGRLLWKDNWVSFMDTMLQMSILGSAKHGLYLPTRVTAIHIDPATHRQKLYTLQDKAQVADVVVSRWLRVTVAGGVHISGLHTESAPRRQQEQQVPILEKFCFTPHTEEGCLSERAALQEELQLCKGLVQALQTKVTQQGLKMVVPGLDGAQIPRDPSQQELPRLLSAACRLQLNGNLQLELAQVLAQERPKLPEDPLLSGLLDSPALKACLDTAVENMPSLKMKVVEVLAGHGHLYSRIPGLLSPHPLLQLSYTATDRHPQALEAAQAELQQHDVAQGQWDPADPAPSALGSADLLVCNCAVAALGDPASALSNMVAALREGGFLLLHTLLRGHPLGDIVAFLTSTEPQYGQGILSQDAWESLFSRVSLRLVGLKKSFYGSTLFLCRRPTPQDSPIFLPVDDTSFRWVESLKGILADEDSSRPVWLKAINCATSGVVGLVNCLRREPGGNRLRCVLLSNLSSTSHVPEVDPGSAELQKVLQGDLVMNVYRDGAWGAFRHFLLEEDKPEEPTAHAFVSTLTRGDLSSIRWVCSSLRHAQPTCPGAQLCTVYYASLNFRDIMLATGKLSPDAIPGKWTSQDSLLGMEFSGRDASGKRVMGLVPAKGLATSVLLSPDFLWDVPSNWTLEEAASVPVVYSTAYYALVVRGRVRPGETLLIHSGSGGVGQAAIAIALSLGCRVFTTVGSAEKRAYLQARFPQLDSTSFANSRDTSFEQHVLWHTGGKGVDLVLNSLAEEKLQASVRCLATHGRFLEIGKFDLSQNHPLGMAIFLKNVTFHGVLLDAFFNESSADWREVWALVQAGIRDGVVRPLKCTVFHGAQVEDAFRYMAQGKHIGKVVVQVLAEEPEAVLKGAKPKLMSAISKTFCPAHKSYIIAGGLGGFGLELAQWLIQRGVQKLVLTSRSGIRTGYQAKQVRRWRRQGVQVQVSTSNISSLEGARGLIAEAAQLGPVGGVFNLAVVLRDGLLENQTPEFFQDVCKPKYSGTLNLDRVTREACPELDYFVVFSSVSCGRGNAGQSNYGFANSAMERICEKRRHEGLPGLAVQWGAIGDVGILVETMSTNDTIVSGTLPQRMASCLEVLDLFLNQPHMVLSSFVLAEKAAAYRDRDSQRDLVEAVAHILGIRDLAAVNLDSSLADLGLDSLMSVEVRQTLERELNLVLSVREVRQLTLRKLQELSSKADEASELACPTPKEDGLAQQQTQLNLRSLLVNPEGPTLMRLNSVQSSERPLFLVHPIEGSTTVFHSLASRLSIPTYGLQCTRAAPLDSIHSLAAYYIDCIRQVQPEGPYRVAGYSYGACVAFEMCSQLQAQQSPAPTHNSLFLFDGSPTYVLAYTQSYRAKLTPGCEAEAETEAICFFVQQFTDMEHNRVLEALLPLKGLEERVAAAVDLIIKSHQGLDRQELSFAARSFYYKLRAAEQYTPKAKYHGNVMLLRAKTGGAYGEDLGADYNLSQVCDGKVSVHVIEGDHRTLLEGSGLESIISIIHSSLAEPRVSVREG
smiles,measurement,setting,value
Cc1c(-c2cccnc2)c2ccccc2n1CCCCC(=O)O,AC50,[1],7.25 µM (active)
same,outcome,[2],inactive
same,outcome,[3],inactive
same,outcome,[4],inactive
same,outcome,[5],inactive
same,outcome,[6],inactive
same,outcome,[7],inactive
same,AC50,[8],37.2 µM (active)
same,outcome,[9],inactive
same,outcome,[10],inactive
same,outcome,[11],inactive
same,outcome,[12],inactive
same,outcome,[13],inactive
same,outcome,[14],inactive
COc1ccc(-n2nc(C(F)F)cc2-c2ccc(S(C)=O)cc2)cc1 (centres undefined),outcome,[15],inactive
same,outcome,[1],inactive
same,outcome,[2],inactive
same,outcome,[3],inactive
same,outcome,[4],inactive
same,outcome,[5],inactive
same,outcome,[16],inactive
same,outcome,[6],inactive
same,outcome,[7],inactive
same,AC50,[8],60.3 µM (active)
same,outcome,[9],inactive
same,outcome,[17],inactive
same,outcome,[10],inactive
same,outcome,[11],inactive
same,outcome,[12],inactive
same,outcome,[13],inactive
same,outcome,[14],inactive
Nc1ccc(Nc2ccccc2)cc1,AC50,[15],4.03 µM (active)
same,outcome,[1],inactive
same,outcome,[2],inactive
same,outcome,[3],inactive
same,outcome,[4],inactive
same,outcome,[5],inactive
same,outcome,[16],inactive
same,outcome,[6],inactive
same,AC50,[7],50 µM (active)
same,AC50,[8],10.9 µM (active)
same,outcome,[9],inactive
same,outcome,[10],inactive
same,outcome,[11],inactive
same,outcome,[12],inactive
same,AC50,[13],63.2 µM (active)
same,outcome,[14],inactive
CC(C)(O)c1coc(S(=O)(=O)NC(=O)Nc2c3c(cc4c2CCC4)CCC3)c1,AC50,[15],25.2 µM (active)
same,AC50,[1],19.4 µM (active)
same,outcome,[2],inactive
same,outcome,[3],inactive
same,outcome,[4],inactive
same,outcome,[5],inactive
same,outcome,[16],inactive
same,outcome,[6],inactive
same,outcome,[7],inactive
same,AC50,[8],50 µM (active)
same,outcome,[9],inactive
same,outcome,[17],inactive
same,outcome,[10],inactive
same,outcome,[11],inactive
same,outcome,[12],inactive
same,outcome,[13],inactive
same,outcome,[14],inactive
